Experimental findings from PubChem BioAssay (NCATS) are described below.

Each structure is given as a SMILES string. Inconclusive results are not listed. Entries that show only a call come without a potency. Calls of active or inactive are those of the source. Calls follow the shape of the dose curve; as a rule, active = well fitted inhibition curve with a large enough effect; inconclusive = small, poorly fitted or top-dose-only effect; inactive = flat fitted curve, though single readings scatter.
Potency is read from the fitted curve at half-maximal effect.

The test relates to CP260. Put plainly: qHTS profiling for inhibitors of Plasmodium falciparum proliferation (AID 504749). Also: nearly all actives have a fitted effect of over 60% in size. The note with it: P. falciparum in erythrocytes, SYBR Green DNA, 72 h; series mostly up to 28.7 µM. The gist of the method:
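Each compound contacts P. falciparum-infected red blood cells for 72 h at 37 C; lysis buffer (Tris, EDTA, saponin, Triton X, SYBR Green I) is added and fluorescence measured next morning; values normalized to controls.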
On the technique in general: qHTS replaces the single test concentration by a dilution series.
Consider `Cc1ccc(C(C)(C)c2ccc(C)cc2)cc1`, for which the Potency result is “inactive”.
`N[C@H](CC(=O)O)C(=O)O`: the Potency result was “inactive”.
The result for `O=C(O)COc1ccc(CCNS(=O)(=O)c2ccccc2)s1` reads “inactive”; that for `O=S(=O)(O)CCCS(=O)(=O)O`, “inactive”.
Take `COC(=O)c1ccccc1O`: the Potency entry was “inactive”.
For the compound `CC1(O)CCC(C(C)(C)O)CC1` (configuration not stated), the Potency entry is “inactive”.
As for `COc1ccc(/C=C/C(=O)O)cc1`, the Potency result was “inactive”.
For `CC(=O)Nc1c(I)c(C(=O)O)c(I)c(N(C)C(C)=O)c1I`, the Potency entry was “inactive”.
With `Nc1ncnc2c1ncn2[C@H]1CC[C@@H](CO)O1`, the Potency result is “inactive”.
For `COC(=O)C(CN)c1c[nH]c2ccc(OC)cc12` (configuration not stated), the Potency entry is “inactive”.
The result for `CC/C(=C(/CC)c1ccc(OP(=O)(O)O)cc1)c1ccc(OP(=O)(O)O)cc1` reads “inactive”; that for `CN1c2c(nc(N)[nH]c2=O)NCC1CNc1ccc(C(=O)NC(CCC(=O)O)C(=O)O)cc1` (configuration not stated), “inactive”.
On to `CC(C)(CO)[C@@H](O)C(=O)NCCC(=O)NCCSSCCNC(=O)CCNC(=O)[C@H](O)C(C)(C)CO`, for which the Potency result was “inactive”.
Regarding `CCCC(=O)O`, the Potency entry was “inactive”.
Turning to `CCSc1ccc2c(c1)N(CCCN1CCN(C)CC1)c1ccccc1S2`, the Potency entry was “inactive”.
For the compound `CC1=CC(=C(c2ccc(N)cc2)c2ccc(N)cc2)C=CC1=N`, the Potency is 2510 nM (active).
For `CC1=CC(=O)NS(=O)(=O)O1`, the Potency entry was “inactive”.
`CC1CCCCN1CCCOC(=O)c1ccccc1` (configuration not stated): the Potency result was “inactive”.
With `COC(=O)CC[C@H](N)C(=O)O`, the Potency entry was “inactive”.
On to `C[C@H](CCC(=O)O)[C@H]1CC[C@H]2[C@@H]3CC[C@@H]4C[C@H](O)CC[C@]4(C)[C@H]3C[C@H](O)[C@]12C`, for which the Potency entry is “inactive”.
The result for `CO` reads “inactive”; that for `C=CCN1CCCC1CNC(=O)c1cc(S(N)(=O)=O)cc(OC)c1OC` (configuration not stated), “inactive”.
